{"source": "PubChem BioAssay AID2778", "about": "(National Center for Advancing Translational Sciences (NCATS), 2010)", "note": "Results filed as inconclusive are left out. Unmarked numbers belong to inactive results. Active and inactive are the calls of the source. The call rests on the fitted dose curve; in most records, active means well fitted inhibition curve with a large enough effect; inconclusive means small, poorly fitted or top-dose-only effect, or effect the other way; inactive means flat fitted curve, though single readings scatter. On the % scale 0 is the no-effect control and ±100 the full control effect; potency means the concentration at half of the fitted maximal effect.", "data": [{"biological_target": "Menin (Homo sapiens) (UniProt O00255)", "sequence (O00255 whole entry, looked up)": "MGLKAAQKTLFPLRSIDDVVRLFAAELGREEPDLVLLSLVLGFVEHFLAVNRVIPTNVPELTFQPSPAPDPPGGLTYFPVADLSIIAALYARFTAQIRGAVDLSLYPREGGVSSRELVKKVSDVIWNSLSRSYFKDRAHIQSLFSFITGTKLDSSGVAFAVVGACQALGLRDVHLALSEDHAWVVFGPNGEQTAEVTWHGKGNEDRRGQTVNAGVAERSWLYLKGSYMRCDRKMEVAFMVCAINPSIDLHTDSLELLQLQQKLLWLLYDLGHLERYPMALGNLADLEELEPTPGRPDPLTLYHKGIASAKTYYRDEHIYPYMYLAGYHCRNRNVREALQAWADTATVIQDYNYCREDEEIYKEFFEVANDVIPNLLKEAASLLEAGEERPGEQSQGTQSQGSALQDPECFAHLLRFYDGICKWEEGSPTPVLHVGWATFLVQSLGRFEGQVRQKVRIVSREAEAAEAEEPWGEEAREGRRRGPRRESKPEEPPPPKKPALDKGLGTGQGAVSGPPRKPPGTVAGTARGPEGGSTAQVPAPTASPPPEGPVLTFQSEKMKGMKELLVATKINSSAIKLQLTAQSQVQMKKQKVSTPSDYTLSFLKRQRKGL", "experiment": "Confirmation of Inhibitors Targeting the Menin-MLL Interaction in MLL Related Leukemias: Confirmation in an HTRF (commercial TR-FRET) Assay using His-tagged menin and biotin-labeled MLL peptide", "settings": "His-menin / biotin-MLL peptide binding; series mostly up to 126 µM; activity change, negative = inhibition: at the top concentration", "procedure,_shortened": "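Compounds were incubated 1 hr at ambient with a preformed His6-menin (200 nM)/biotinylated MLL-w.t. peptide (80 nM) complex in Tris pH 7.5 buffer; anti-His Eu-cryptate (3.5 nM) and SA-XL665 (10 nM) added, TR-FRET read after 1h.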", "values": [{"smiles": "CCN1CCN(CC(=O)Nc2ccc(C(C)=O)cc2)CC1", "activity change, negative = inhibition": "0.507%"}, {"smiles": "CC(c1ccncn1)N(C)Cc1nc(-c2ccc(C(F)(F)F)cc2)no1", "note": "(centres undefined)", "activity change, negative = inhibition": "7.72%"}, {"smiles": "CC(=O)c1cccc(NS(=O)(=O)c2ccc(N/C=C\\C(=O)c3ccc(F)cc3)cc2)c1", "activity change, negative = inhibition": "-12.9%"}, {"smiles": "CCC(=O)NC(=S)Nc1ccc(-c2nc3ccc(C)cc3s2)cc1", "activity change, negative = inhibition": "-21.6%"}, {"smiles": "Cc1nn(-c2ccccc2)c2nc(N)c(C(N)=O)cc12", "activity change, negative = inhibition": "11.3%"}, {"smiles": "Cc1nc(C)c(-c2ccc(SCc3ccccc3F)nn2)s1", "activity change, negative = inhibition": "2.1%"}, {"smiles": "O=c1[nH]nc(Cc2ccc(-c3ccc(Cl)cc3)o2)c2ccccc12", "activity change, negative = inhibition": "-18.4%"}, {"smiles": "O=C(Nc1nnc(SCc2ccc(F)cc2)s1)c1ccc2c(c1)C(=O)N(c1ccccc1Cl)C2=O", "activity change, negative = inhibition": "-21.6% [at 383 µM]"}, {"smiles": "O=C1C(=O)c2ncccc2-c2cccnc21", "activity change, negative = inhibition": "-3.61%"}, {"smiles": "COc1ccc(OC)c(C(c2c(C)[nH][nH]c2=O)c2c(C)[nH][nH]c2=O)c1", "activity change, negative = inhibition": "-8.58% [at 383 µM]"}, {"smiles": "CCCOc1ccc(C(=O)N2CCN(Cc3ccc4c(c3)OCO4)CC2)cc1", "activity change, negative = inhibition": "1.23%"}, {"smiles": "COC(=O)c1ccccc1NC1=C/C(=N\\S(=O)(=O)c2ccc(C(=O)O)cc2)c2ccccc2C1=O", "activity change, negative = inhibition": "-21.4% [at 383 µM]"}, {"smiles": "O=C(CCN1CCN(c2ccc([N+](=O)[O-])cc2)CC1)c1ccc(Cl)cc1", "activity change, negative = inhibition": "-5.98% [at 383 µM]"}, {"smiles": "COc1ccc(CNC(=O)C(c2ccc(O)cc2)N(Cc2ccco2)C(=O)c2snc(C(N)=O)c2N)cc1", "note": "(centres undefined)", "activity change, negative = inhibition": "-9.89%"}, {"smiles": "CCc1nnc(NC(=O)C2(C)COC(c3ccc(OC)cc3)OC2)s1", "note": "(centres undefined)", "activity change, negative = inhibition": "-0.226%"}, {"smiles": "COC(=O)c1cc(CNC(=O)CCCSc2ccccc2)ccc1OC", "activity change, negative = inhibition": "3.68%"}, {"smiles": "O=C(O)CCC(=O)Nc1ccc(SSc2ccc(NC(=O)CCC(=O)O)cc2)cc1", "activity change, negative = inhibition": "7.72% [at 383 µM]"}, {"smiles": "Cc1nc2oc3c(NCC4CCCO4)ncnc3c2c2c1COC(C)(C)C2", "note": "(centres undefined)", "activity change, negative = inhibition": "11.4%"}, {"smiles": "CC(C)Sc1nc(N2CCOCC2)c2c3c(sc2n1)COC(C)(C)C3", "Potency": "316 µM (active)"}, {"smiles": "CN1[C@H](CC(=O)c2ccccc2)CCC[C@H]1C[C@@H](O)c1ccccc1", "activity change, negative = inhibition": "0.991% [at 383 µM]"}, {"smiles": "O=C(N/N=C/c1cn(-c2cccs2)nc1-c1ccccc1)c1ccccc1O", "activity change, negative = inhibition": "-10.9% [at 383 µM]"}, {"smiles": "CCCC(c1nnnn1Cc1cccs1)N1CCN(C2CCCC2)CC1", "note": "(centres undefined)", "activity change, negative = inhibition": "-23.6%"}, {"smiles": "C=C(C)CNC(=S)Nc1cccc2cnccc12", "activity change, negative = inhibition": "6.82%"}, {"smiles": "Clc1ccc(-c2nnc(-c3ccccc3)nc2-c2c[nH]c3ccccc23)cc1", "activity change, negative = inhibition": "-19.6%"}, {"smiles": "CC(c1cc2ccccc2s1)N(O)C(N)=O", "note": "(centres undefined)", "activity change, negative = inhibition": "2.69% [at 383 µM]"}, {"smiles": "c1ccc(-c2ccc(-c3csnn3)cc2)cc1", "activity change, negative = inhibition": "-8.86%"}, {"smiles": "O=C(Cn1nc(-c2ccccc2)ccc1=O)N1CCCCC1", "activity change, negative = inhibition": "3.9% [at 383 µM]"}, {"smiles": "CCCN1CCN(CC(O)COC(c2ccc(OC)cc2)c2ccc(OC)cc2)CC1", "note": "(centres undefined)", "activity change, negative = inhibition": "-2.05%"}, {"smiles": "COc1cc(OC)c2ccc(=O)oc2c1C(CCN1CCOCC1)c1ccc(N(C)C)cc1", "note": "(centres undefined)", "activity change, negative = inhibition": "-0.945%"}, {"smiles": "Cc1ccc(NC(=O)CN(C)C(=O)COc2cccc3cccnc23)cc1", "activity change, negative = inhibition": "-4.79% [at 383 µM]"}, {"smiles": "Cc1cccc(NC(=S)NC(NC(=O)OCc2ccccc2)C(Cl)(Cl)Cl)c1", "note": "(centres undefined)", "activity change, negative = inhibition": "-17.5% [at 383 µM]"}, {"smiles": "c1ccc2c(c1)nc(N1CCOCC1)c1c3ccccc3[nH]c21", "activity change, negative = inhibition": "-9.36% [at 383 µM]"}, {"smiles": "CN(C)/C=C(/C(=O)c1ccc(Cl)cc1)S(=O)(=O)c1ccc(Cl)cc1", "activity change, negative = inhibition": "1.54% [at 383 µM]"}, {"smiles": "COc1ccc(C)cc1N(C(=O)c1snc(C(N)=O)c1N)C(C(=O)NC1CCCC1)c1ccc(F)cc1", "note": "(centres undefined)", "activity change, negative = inhibition": "-1.82% [at 383 µM]"}]}]}
